About 3,300 (8.5%) of roughly 39,000 compounds were called active. The list comes from a sample in which actives are over-represented; it also holds similar structures and randomly drawn compounds.
These compounds were tested on HepG2 (assay: cytotoxicity call (relative viability < 0.9)). Settings: 10 µM.

| SMILES | cytotoxicity call |
| --- | --- |
| CCCCC1C(=O)NC(=S)NC1=O | inactive |
| OC[C@@H](O)Cc1ccc2c(c1)OCO2 | inactive |
| O=c1cccc2n1C[C@@H]1CNC[C@H]2C1 | inactive |
| CCC1(C2OC(C3OC(O)(CO)C(C)CC3C)CC2C)CCC(C2(C)CCC3(CC(O)C(C)C(C(C)C(OC)C(C)C(=O)[O-])O3)O2)O1.[Na+] (stereo not drawn) | active |
| O=C(O)c1ccc(=O)[nH]c1 | inactive |
| CC1=NCCc2c1[nH]c1cc(O)ccc21.Cl.O.O | active |
| Nc1nc(Cl)ncc1[N+](=O)[O-] | inactive |
| O=S(=O)(O)O.Oc1cccc2cccnc12 | active |
| CC12CCC3C(CCC4CC(O)CCC43C)C1CCC2O (stereo not drawn) | inactive |
| O=C1CCCC2C3CC(CN12)C1CCCCN1C3.[O-][Cl+3]([O-])([O-])O (stereo not drawn) | inactive |
| CC(C)Oc1ncccc1CN | inactive |
| CNC(C)C(O)c1ccccc1.Cl (stereo not drawn) | inactive |
| CC(C)(O)/C=C/C(=O)[C@](C)(O)[C@H]1[C@H](O)C[C@@]2(C)[C@H]3CC=C4[C@@H](CC(=O)C(=O)C4(C)C)[C@]3(C)C(=O)C[C@]12C | active |
| CCCCCCCCCCCCCC(=O)O[C@@H]1[C@@H](C)[C@@]2(O)[C@@H](C=C(CO)C[C@]3(O)C(=O)C(C)=C[C@@H]23)[C@@H]2C(C)(C)[C@]12OC(C)=O | active |
| Oc1ccccc1N1CCNCC1 | inactive |
| C#CC1(O)C=CC2C3CCC4=CC(=O)CCC4C3CCC21CC (stereo not drawn) | inactive |
| CC(=O)Oc1ccc(Cl)c2cccnc12 | active |
| CC12CCC(O)CC1CCC1C2CC(O)C2(C)C(C3=CC(=O)OC3)CCC12O (stereo not drawn) | active |
| [N-]=[N+]=NCc1ccccc1C[C@]1(C(=O)NCc2ccccc2)N=C(c2ccc(OCCCO)cc2)O[C@H]1c1ccccc1N=[N+]=[N-] | active |
| CN1CCN(c2ccccc2CN)CC1 | inactive |

| SMILES | cytotoxicity call |
| --- | --- |
| CN1C[C@@H]2c3nc(N(C)C)ncc3CS(=O)(=O)[C@H]2C1 | inactive |
| C[C@@]12NC(=O)CN1CCc1ccccc12 | inactive |
| CC1(C)CCC(C)(C)c2cc(-c3csc(CC#N)n3)ccc21 | inactive |
| CO[C@@H]1C[C@@H](C[C@H]2CC[C@H](C)[C@H]([C@@H](C)C(=O)O)O2)O[C@]2(O[C@](C)([C@H]3CC[C@@](C)([C@H]4O[C@@H]([C@H]5O[C@@](O)(CO)[C@H](C)C[C@@H]5C)C[C@@H]4C)O3)C[C@H]2C)[C@@H]1C | active |
| N=C(N)N/N=C/c1ccc2c(c1)OCO2 | inactive |
| CCCCCCCCCCCCCCCC[n+]1ccccc1 | active |
| CN[C@@H]1[C@@H](O)[C@@H](O[C@@H]2[C@@H](O)[C@H](O[C@H]3O[C@H](CN)CC[C@H]3N)[C@@H](N)C[C@H]2N)OC[C@]1(C)O.CN[C@@H]1[C@@H](O)[C@@H](O[C@@H]2[C@@H](O)[C@H](O[C@H]3O[C@H]([C@@H](C)N)CC[C@H]3N)[C@@H](N)C[C@H]2N)OC[C@]1(C)O.CN[C@@H]1[C@@H](O)[C@@H](O[C@@H]2[C@@H](O)[C@H](O[C@H]3O[C@H]([C@@H](C)NC)CC[C@H]3N)[C@@H](N)C[C@H]2N)OC[C@]1(C)O | inactive |
| CCC1(C2=NCCN2)Cc2ccccc2O1.Cl (stereo not drawn) | inactive |
| C[C@H]1CN([C@@H](C)CO)C(=O)CCCn2cc(nn2)CO[C@@H]1CN(C)C(=O)Oc1cccc2ccccc12 | inactive |
| CC(=O)Oc1ccc(C=Cc2cc(OC(C)=O)cc(OC(C)=O)c2)cc1 | inactive |
| CCC(CC)C(=O)N[C@@H]1[C@@H]2CNC[C@@H]21 | inactive |
| Cl.NNCc1ccccc1 | inactive |
| Cc1cccc(Cc2c[nH]cn2)c1C.Cl | inactive |
| CCN1C(=O)/C(=C/c2ccc[nH]2)C(=O)NC1=S | inactive |
| CC1(C)NN1CCCN1NC1(C)C (stereo not drawn) | inactive |
| OCC[N+]12CN3CN(CN(C3)C1)C2 | inactive |
| COC(=O)C[C@@H]1CC[C@@H]2NC[C@H](O)COC[C@H]2O1 | inactive |
| CC(=O)OC1CC(OC2C(O)CC(OC3C(O)CC(OC4CCC5(C)C(CCC6C5CC(O)C5(C)C(C7=CC(=O)OC7)CCC65O)C4)OC3C)OC2C)OC(C)C1OC1OC(CO)C(O)C(O)C1O (stereo not drawn) | active |
| O=C(c1ccco1)N1C[C@H]2CN[C@@H](C2)C1 | inactive |
| FC(F)(F)c1nnc(N2CCNCC2)s1 | inactive |

| SMILES | cytotoxicity call |
| --- | --- |
| c1ccc2sc(C3(N4CCCCC4)CCCCC3)cc2c1 | inactive |
| O=[N+]([O-])O[C@@H]1CO[C@H]2[C@@H]1OC[C@@H]2O | inactive |
| N#Cc1cccnc1 | inactive |
| CCC(=O)CCCCC[C@@H]1NC(=O)[C@H]2CCCCN2C(=O)[C@H]([C@@H](C)CC)NC(=O)[C@H](Cc2cn(OC)c3ccccc23)NC1=O | active |
| CCN1CCN(c2nc([N+](=O)[O-])nn2C)CC1 | inactive |
| O[C@H]1[C@H](O)[C@@H](O)CO[C@H]1NCCc1ccccc1 | inactive |
| COc1cc2c(cc1OC)C13CCN4CC5=CCOC6CC(=O)N2C1C6C5CC43 (stereo not drawn) | inactive |
| CO[C@H]1[C@@H](O)[C@@H](C)O[C@H](O[C@H]2CC[C@@]3(C)[C@H]4CC[C@@]5(C)[C@@H](C6=CC(=O)OC6)CC[C@]5(O)[C@@H]4CC[C@]3(O)C2)[C@@H]1O | inactive |
| NCC[C@H](NC(=O)[C@@H](N)CCCNC(N)=N[N+](=O)[O-])C(N)=O.O=CC(F)(F)F | inactive |
| Br.CN1C2CC(OC(=O)C(CO)c3ccccc3)CC1C(O)C2 (racemic) | inactive |
| CN1CCN(C(=O)[C@H]2C[C@H]3CN(c4ncccn4)C[C@@H]3N2C)CC1 | inactive |
| CN1CCc2cc3c(cc2[C@@H]1O)OCO3 | inactive |
| Oc1ccccc1-c1ccccc1O | inactive |
| COCCN1[C@@H]2CC[C@H]1CN(c1ncccn1)C2 | inactive |
| CC(C)c1cccc(C(C)C)c1O | active |
| N[C@@]1(C(=O)O)CC[C@H](C(=O)O)C1.N[C@]1(C(=O)O)CC[C@@H](C(=O)O)C1 | inactive |
| C=CCC1(O)CCC2C3CCC4=CC(=O)CCC4=C3C=CC21C (stereo not drawn) | inactive |
| O=c1[nH]c2ccccc2n1CCCN1CCC(n2c(=O)[nH]c3cc(Cl)ccc32)CC1 | inactive |

Reference: the antibiotic and cytotoxicity screens of Wong et al. (2023)
